Reference: PubChem BioAssay (NCATS)
Records with an inconclusive call do not appear. Calls of active or inactive are those of the source. Unless noted, calls come from the whole dose curve; as a rule, active = well fitted curve in the direction sought with a large enough effect; inconclusive = small, poorly fitted or top-dose-only effect, or another doubt; inactive = no such curve, though single readings can be large; an effect the other way counts as inactive or inconclusive.

Legend:
[1] = target: Luciferin 4-monooxygenase (Photinus pyralis) (UniProt P08659); assay: Biochemical firefly luciferase enzyme assay for NPC (AID 624030);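 note: purified P. pyralis luciferase at 10 nM with luciferin and ATP substrate; nearly all actives have a fitted effect of over 70% in size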
Summary of the method: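 Purified P. pyralis luciferase at 10 nM in 50 mM Tris Acetate (final), luminescence read within 5 minutes of enzyme addition to compounds. Activity normalised to PTC124 versus DMSO; concentration-response curves classed by r2, magnitude and activity.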

[2] = S16 Schwann cell viability assay (CellTiter-Glo assay) (AID 624031); note: nearly all actives have a fitted effect of over 70% in size; note: potency is the fitted concentration of half-maximal effect
Summary of the method: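 Luminescent ATP read-out (CellTiter-Glo) after 24 h compound exposure of native S16 rat Schwann cells at 37 °C. Signals were normalized between cell-free wells and DMSO-treated cells, set as 0% activity.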

[3] = S16 Schwann cell PMP22 intronic element firefly luciferase assay (AID 624032); note: nearly all actives have a fitted effect of over 30% in size; note: potency is the fitted concentration of half-maximal effect
Summary of the method: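 Rat S16 Schwann cells stably carrying firefly luciferase driven by a PMP22 intronic element, in 10% FBS, treated 24 h at 37 C. ONE-Glo luminescence normalized to PTC124 control and DMSO (0%); curves classed by r2, magnitude and activity.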

[4] = S16 Schwann cell PMP22 intronic element beta-lactamase assay (AID 624044; calls by dose curve; note: nearly all actives have a fitted effect of over 15% in size); conditions: S16 rat Schwann cells, PMP22 element beta-lactamase FRET, 24 h; ratio activity, negative = inhibition: at 38.3 µM (top of the series)
Summary of the method: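 Beta-lactamase reporter under a PMP22 intronic regulatory element in stable S16 rat Schwann cells; 24 h compound exposure. 460 nm blue signal normalized between DMSO (0%) and potassium clavulanate, with 535 nm FRET tracking viability; curves classed by r2 and response.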

[5] = target: Glutaminase kidney isoform, mitochondrial (Homo sapiens) (UniProt O94925); assay: qHTS for Inhibitors of Glutaminase (GLS): LOPAC Validation (AID 624146); note: nearly all actives have a fitted effect of over 60% in size; note: potency is the fitted concentration of half-maximal effect
Summary of the method: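 Glutamate formation by hKGA was monitored fluorometrically using coupled glutamate oxidase, HRP and Amplex Red. Substrate was added as 1 mM L-glutamine solution; incubation was 30 min at RT after an initial read.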

[6] = qHTS of Trypanosoma Brucei Inhibitors: LOPAC Validation (AID 624147)
Summary of the method: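 Enzyme and substrate buffer are dispensed first and compound is pin-transferred. ADP at 130 uM final then starts the reaction, which runs 45 min at room temperature. Detection reagent is added for 10 min before luminescence is imaged.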

[7] = target: Glucagon-like peptide 1 receptor (Homo sapiens) (UniProt P43220); assay: qHTS of GLP-1 Receptor Agonists: LOPAC Validation (AID 624148);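 note: higher luminescence signal means agonism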
Summary of the method: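 HEK293 cells stably co-expressing GLP-1R and a cAMP-responsive luciferase reporter, plated 12 hours before compound, then incubated 4-6 hr at 37 deg C. Luminescence read 12 min after detection reagent.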

[8] = qHTS of Nrf2 Activators: LOPAC Validation (AID 624149)
Summary of the method: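 Luciferase signal from ARE activation, read with Steady-Glo after 30 min at room temperature. Compounds were pin-transferred onto AREc32_Fluc cells (1000/well, OPTI-MEM/5% FBS, seeded overnight) and left 24 hr at 37 deg C.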

[9] = HTS Assay for Allosteric Antagonists of the Human D2 Dopamine Receptor: Hit Validation in HTRF (AID 624455);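 note: stable D1 dopamine receptor cell line scored for blocking the D1 response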
Summary of the method: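 Inhibition of the D1-mediated response was measured by HTRF. Cells used were a line stably expressing the D1 dopamine receptor.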

[10] = Cytotoxicity counterscreen for NFkB agonists and antagonists (AID 624476)
[11] = qHTS Assay for Identification of Small Molecule Agonists for NFkB Signaling Pathway. (AID 624478);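 note: compounds tested together with TNF alpha at its EC50 of 10 pM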
Summary of the method: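 Compounds were added with 10 pM TNF alpha (EC50 level) to ME-180 NFkB-bla cells in low-serum Opti-MEM and incubated 5 hrs at 37 C. Beta-lactamase FRET read-out used 405 nm excitation and 460 and 530 nm emission.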

[12] = Cell Proliferation Assay against the TMD8 Cell Line (AID 651645); conditions: TMD8 DLBCL cell line proliferation/viability; at 46.1 µM (top of the series) unless noted;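 note: cells exposed to compound for 48 h before reading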
Summary of the method: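 Seed log-phase TMD8 cells in RPMI containing 5% FBS, add compounds at once, incubate 48 hours at 37C. Equilibrate to room temperature, add CellTiter-Glo, read luminescence after 15 minutes and express relative to DMSO and bortezomib controls.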

[13] = qHTS Assay for Identification of Small Molecule Antagonists for NFkB Signaling Pathway. (AID 624479; calls by dose curve;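 note: pathway stimulated with TNF alpha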)

Sequence of Luciferin 4-monooxygenase (Photinus pyralis) (P08659 whole entry, looked up): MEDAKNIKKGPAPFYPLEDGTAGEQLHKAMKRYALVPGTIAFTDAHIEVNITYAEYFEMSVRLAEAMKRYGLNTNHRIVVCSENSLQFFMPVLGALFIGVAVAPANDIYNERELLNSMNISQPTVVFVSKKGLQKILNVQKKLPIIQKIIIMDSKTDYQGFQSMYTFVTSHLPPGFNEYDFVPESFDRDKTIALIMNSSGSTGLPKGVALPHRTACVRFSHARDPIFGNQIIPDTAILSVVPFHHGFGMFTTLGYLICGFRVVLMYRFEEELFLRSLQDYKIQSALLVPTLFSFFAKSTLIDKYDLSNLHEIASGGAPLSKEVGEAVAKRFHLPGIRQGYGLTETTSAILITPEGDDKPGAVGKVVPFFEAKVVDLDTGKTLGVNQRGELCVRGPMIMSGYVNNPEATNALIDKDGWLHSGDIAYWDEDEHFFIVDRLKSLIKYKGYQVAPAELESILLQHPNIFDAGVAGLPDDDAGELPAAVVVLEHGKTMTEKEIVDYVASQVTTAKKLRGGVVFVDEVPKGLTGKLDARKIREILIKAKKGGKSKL
Sequence of Glucagon-like peptide 1 receptor (Homo sapiens) (P43220 whole entry, looked up): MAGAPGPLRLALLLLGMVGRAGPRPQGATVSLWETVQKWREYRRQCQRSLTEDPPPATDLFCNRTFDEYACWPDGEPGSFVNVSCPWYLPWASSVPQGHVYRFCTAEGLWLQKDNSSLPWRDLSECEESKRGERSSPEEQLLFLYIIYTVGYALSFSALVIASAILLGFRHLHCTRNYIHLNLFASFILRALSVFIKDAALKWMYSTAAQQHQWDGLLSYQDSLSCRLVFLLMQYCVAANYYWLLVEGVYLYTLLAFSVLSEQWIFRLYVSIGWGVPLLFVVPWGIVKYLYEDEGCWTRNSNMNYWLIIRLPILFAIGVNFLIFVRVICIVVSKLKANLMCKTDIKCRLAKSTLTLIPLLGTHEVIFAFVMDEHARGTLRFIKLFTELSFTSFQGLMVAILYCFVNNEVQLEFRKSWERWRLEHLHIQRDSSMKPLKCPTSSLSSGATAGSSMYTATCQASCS
Sequence of Glutaminase kidney isoform, mitochondrial (Homo sapiens) (O94925 whole entry, looked up, canonical isoform): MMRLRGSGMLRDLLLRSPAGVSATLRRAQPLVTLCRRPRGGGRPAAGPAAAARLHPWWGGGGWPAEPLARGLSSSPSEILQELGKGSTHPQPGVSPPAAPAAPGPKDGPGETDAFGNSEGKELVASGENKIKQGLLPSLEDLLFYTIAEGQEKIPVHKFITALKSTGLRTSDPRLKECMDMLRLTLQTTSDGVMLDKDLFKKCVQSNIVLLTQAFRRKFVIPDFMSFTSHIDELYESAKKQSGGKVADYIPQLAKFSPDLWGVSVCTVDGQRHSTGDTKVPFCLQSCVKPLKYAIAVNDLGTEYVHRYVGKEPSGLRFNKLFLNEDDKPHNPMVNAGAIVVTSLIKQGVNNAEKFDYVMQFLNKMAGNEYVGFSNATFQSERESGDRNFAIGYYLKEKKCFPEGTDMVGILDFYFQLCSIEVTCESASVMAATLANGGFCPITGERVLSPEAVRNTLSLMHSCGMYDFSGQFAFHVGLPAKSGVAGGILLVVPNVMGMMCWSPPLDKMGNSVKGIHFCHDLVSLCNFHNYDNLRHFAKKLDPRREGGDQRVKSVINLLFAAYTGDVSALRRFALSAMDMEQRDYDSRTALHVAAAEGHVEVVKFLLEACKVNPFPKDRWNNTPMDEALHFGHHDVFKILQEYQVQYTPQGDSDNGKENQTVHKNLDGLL

CN1C2CCC1CC(OC(=O)c1c[nH]c3ccccc13)C2 (stereo not drawn)
inactive: Potency [1] | Potency [2] | Potency [3] | Potency [4] | Potency [5] | outcome [6] | outcome [7] | Potency [8] | outcome [9]

CC(C)C[C@H]1C(=O)N2CCC[C@H]2[C@]2(O)O[C@](NC(=O)[C@@H]3C=C4c5cccc6[nH]c(Br)c(c56)C[C@H]4N(C)C3)(C(C)C)C(=O)N12
inactive: outcome [6] | outcome [7] | Potency [8]

CCCC1O[C@@H]2C[C@H]3[C@@H]4CCC5=CC(=O)C=C[C@]5(C)[C@H]4[C@@H](O)C[C@]3(C)[C@]2(C(=O)CO)O1 (stereo partly drawn)
inactive: Potency [5] | outcome [6] | outcome [7] | Potency [8] | outcome [9]

COc1cc2c(cc1O)CC[C@@H]1[C@@H]2CC[C@]2(C)[C@@H](O)CC[C@@H]12
inactive: outcome [6] | outcome [7] | Potency [8] | outcome [9] | Potency [10] | outcome [11]
24.3%: viability (% of control) [12]
active: Potency [5] 1.58 µM

O=C1OCCN1/N=C/c1ccc([N+](=O)[O-])o1
inactive: Potency [1] | Potency [2] | Potency [4]

CC[N+](CC)(CCNC(=O)C(=O)NCC[N+](CC)(CC)Cc1ccccc1Cl)Cc1ccccc1Cl
inactive: Potency [1] | Potency [2] | Potency [3] | Potency [4]

Oc1ccc(Cl)cc1Sc1cc(Cl)ccc1O
inactive: Potency [1] | Potency [2] | Potency [3] | Potency [4]

CC[C@H](C)C(=O)O[C@H]1CCC=C2C=C[C@H](C)[C@H](CC[C@@H]3C[C@@H](O)CC(=O)O3)[C@H]21
inactive: Potency [5] | outcome [6] | outcome [7] | Potency [8] | outcome [9]

CCCn1c(=O)[nH]c(=O)c2[nH]cnc21
inactive: Potency [1] | Potency [2] | Potency [3] | Potency [4] | Potency [5] | outcome [6] | outcome [7] | Potency [8] | outcome [9]

C[N+]1(CCCCC[N+]2(C)CCCC2)CCCC1
inactive: Potency [1] | Potency [2] | Potency [3] | Potency [5] | outcome [6] | outcome [7] | Potency [8] | outcome [9]

Cc1cc(O)c(C(C)C)cc1Cl
inactive: Potency [1] | Potency [2] | Potency [3] | Potency [4]

CC(=O)N/N=C/c1ccc([N+](=O)[O-])o1
inactive: Potency [1] | Potency [4]

COc1ccc(CCN2CCC(Nc3nc4ccccc4n3Cc3ccc(F)cc3)CC2)cc1
inactive: Potency [1]
active: Potency [2] 16.1 µM | Potency [3] 20.3 µM

CCOc1ccc2nc3cc(N)ccc3c(N)c2c1
active: Potency [2] 12.8 µM
inactive: Potency [1] | Potency [4]

COc1cc2c(cc1OC)C(C(C(=O)N(CCc1ccc(OC)c(OC)c1OC)CCc1ccc(OC)c(OC)c1OC)c1ccccc1)=NCC2 (stereo not drawn)
active: Potency [3] 28.7 µM
inactive: Potency [1] | Potency [2] | Potency [4]

C[C@@H]1CN(CCCn2c3ccccc3c3ccccc32)C[C@H](C)N1
inactive: Potency [1] | Potency [4]
active: Potency [2] 32.2 µM | Potency [3] 36.1 µM

Nc1ccn([C@@H]2O[C@H](CO)[C@@H](O)C2(F)F)c(=O)n1
1.47% [at 92.2 µM]: viability (% of control) [12]
inactive: Potency [10] | outcome [11] | Potency [13]

c1ccc(-c2ccc(C(c3ccccc3)n3ccnc3)cc2)cc1 (stereo not drawn)
inactive: Potency [1] | Potency [2] | Potency [3] | Potency [4]

CC(C)COC(=O)OCN1C(=O)CN(CCN2CC(=O)N(COC(=O)OCC(C)C)C(=O)C2)CC1=O
inactive: Potency [1] | Potency [2] | Potency [3] | Potency [5] | outcome [6] | outcome [7] | Potency [8] | outcome [9]

CC(CCc1ccccc1)NCC(O)c1ccc(O)c(C(N)=O)c1 (stereo not drawn)
inactive: Potency [5] | outcome [6] | outcome [7] | Potency [8] | outcome [9]

NCCCC[C@H](N[C@@H](CCc1ccccc1)C(=O)O)C(=O)N1CCC[C@H]1C(=O)O
inactive: Potency [1] | Potency [2] | Potency [3] | Potency [4]

CCN1CCN(c2cc3c(cc2F)c(=O)c(C(=O)O)cn3C2CC2)CC1
inactive: Potency [1] | Potency [2] | Potency [3]

CC(C)(C)CC(C)(C)c1ccc(O)c(Cc2ccc(Cl)cc2Cl)c1
active: Potency [3] 36.1 µM
inactive: Potency [1]

CCCCCC=CCC=CCCCCCCCC(=O)OCC
inactive: Potency [1] | Potency [2] | Potency [3] | Potency [4]

Cc1c(C)n(Cc2ccccc2)c2ccc(C(=O)OCCN(C)C)cc12
inactive: Potency [3] | Potency [4]

COC(=O)[C@H]1[C@H]2C[C@H]3c4[nH]c5ccccc5c4CCN3C[C@H]2CC[C@@H]1O
inactive: Potency [1] | Potency [2] | Potency [3] | Potency [4] | outcome [6] | outcome [7] | Potency [8] | outcome [9]

Clc1ccc2c(c1)CCc1cccnc1C2=C1CCNCC1
inactive: Potency [1] | Potency [4]

CCCN1CCCC[C@H]1C(=O)Nc1c(C)cccc1C
inactive: Potency [1] | Potency [2] | Potency [3] | Potency [4]
